Bioassay records as filed in PubChem.
TDP1 block – TDP1 (human) enzyme inhibition; Q9NUW8; recombinant TDP1, AlphaScreen DNA substrate cleavage; Potency, µM (series often up to 130 µM), without a hit: top-dose activity change, negative = inhibition, most hits filed as inhibitors; 350,000 compounds, 0.28% hits; further: on the % scale 0 is the no-effect control and ±100 the full control effect; nearly all actives have a fitted effect of over 40% in size
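AlphaScreen read-out: signal falls as enzyme removes the 3' tyrosine-FITC from a 5'-biotinylated DNA oligo (15 nM, 5 min, RT). Enzyme was E. coli-made recombinant Tdp1 at 1 nM, exposed to compound for 15 min beforehand; beads 10 ug/ml, 10 min.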
HP1b binding inh – inhibitors of HP1-beta chromodomain binding to methylated histone tails. AID 540317. AlphaScreen HP1-beta / biotin-H3K9me3 peptide binding. 390,000 compounds, 0.56% hits. P83916. Potency, µM (highest dose often 114 µM), inactives show top-dose activity change, negative = inhibition, actives largely listed as inhibitors; further: nearly all actives have a fitted effect of over 70% in size
Target sequence (P83916 whole entry, looked up): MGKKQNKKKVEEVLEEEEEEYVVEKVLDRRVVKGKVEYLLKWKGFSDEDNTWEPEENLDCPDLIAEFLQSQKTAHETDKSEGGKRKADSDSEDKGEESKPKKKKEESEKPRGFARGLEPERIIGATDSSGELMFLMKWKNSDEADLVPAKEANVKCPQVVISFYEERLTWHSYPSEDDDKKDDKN
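AlphaScreen: HP1-beta (50 nM) preformed 30 min with biotin-H3(1-18)K9me3 peptide (50 nM) in PBS pH 7.4, 0.01% Tween-20. Compound added for 30 min at RT, then streptavidin donor/nickel chelate acceptor beads (10 ug/mL) for 30 min.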
BAZ2B block – inhibitors of human BAZ2B bromodomain; Q9UIF8; AlphaScreen BAZ2B-H3K14Ac peptide displacement; Potency, µM (titrated, usually from 114 µM), for inactives: top-dose activity change, negative = inhibition, most hits filed as inhibitors; 360,000 compounds, 4.4% hits; further: on the % scale 0 is the no-effect control and ±100 the full control effect; nearly all actives have a fitted effect of over 60% in size
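In this displacement format the biotinylated H3(5-23) peptide acetylated at Lys14 serves as ligand at 50 nM, with BAZ2B at 50 nM in PBS pH 7.4 containing 0.01% Tween-20. Donor and acceptor beads are 10 ug/mL final.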
JMJD2A Tudor – inhibitors of human JMJD2A Tudor domain; AlphaScreen JMJD2A-Tudor / H3K4me3 peptide binding; 390,000 compounds, 4.4% hits; Potency, µM (top dose mostly 114 µM), for inactives: top-dose activity change, negative = inhibition, actives largely listed as inhibitors; further: on the % scale 0 is the no-effect control and ±100 the full control effect; nearly all actives have a fitted effect of over 50% in size
Sfp PPTase inh – inhibitors of Bacillus subtilis Sfp phosphopantetheinyl transferase; Biochemical Sfp PPTase activity, qHTS; Potency, µM, inactives show largest response in the series, negative = inhibition, hits mostly inhibitors; 310,000 compounds, 3.5% hits; AID 1490;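 further: the enzyme is Sfp with the accession as filed and its product quenches rhodamine fluorescence; 0% = enzyme reaction without inhibitor and -100% = no enzyme wells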
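With Hepes-Na pH 7.6 buffer containing 10 mM MgCl2, Sfp (15 nM) modified BHQ-2-YbbR (12.5 uM) using rhodamine-CoA (5 uM). Two reads 30 minutes apart at 525/598 nm yielded each well's rate.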
G9a block – inhibitors of human histone lysine methyltransferase G9a | Q96KQ7 | G9a H3K9 monomethylation, AlphaScreen, 2 h | Potency, µM (doses to about 102 µM), for inactives: top-dose activity, negative = inhibition, actives largely listed as inhibitors | 350,000 compounds, 8.8% hits | AID 504332; further: on the % scale 0 is the no-effect control and ±100 the full control effect; nearly all actives have a fitted effect of over 75% in size
Target sequence (Q96KQ7 913-1193 limits assumed): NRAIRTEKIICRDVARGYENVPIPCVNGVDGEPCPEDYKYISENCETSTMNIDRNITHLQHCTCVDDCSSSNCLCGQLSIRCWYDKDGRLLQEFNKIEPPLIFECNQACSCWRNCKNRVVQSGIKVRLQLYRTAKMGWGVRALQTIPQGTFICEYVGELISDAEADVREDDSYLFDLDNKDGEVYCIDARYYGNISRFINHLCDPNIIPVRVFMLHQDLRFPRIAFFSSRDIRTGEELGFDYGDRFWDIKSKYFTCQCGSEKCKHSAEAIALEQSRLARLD
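Step 1: enzyme (final 20 nM) with compound, 15 min RT. Step 2: substrate peptide 500 nM and SAM 20 uM, 2 h RT. Step 3: anti-H3K9me1 antibody and AlphaScreen beads, 10 min, then plate read.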
* hit, by the source's call; ? = inconclusive; / = no result given; ! = not active in a repeat; [ ] = another dose, or the depositor's remark. Only some compounds are listed: those with a hit (about 12% of all), similar ones and a draw of the others. The call rests on the fitted dose curve; in most records, active means well fitted curve in the direction sought with a large enough effect; inconclusive means small, poorly fitted or top-dose-only effect, or another doubt; inactive means no such curve, though single readings can be large; an effect the other way counts as inactive or inconclusive. Potency means the concentration at half of the fitted maximal effect.

SMILES	TDP1 block	HP1b binding inh	BAZ2B block	JMJD2A Tudor	Sfp PPTase inh	G9a block
Cc1cc(C(=O)CN2CCCC2)c(C)n1-c1ccc(F)cc1	1.2%	31.2%	-21.1%	-25.4%	14.7%	1.0%[12.7 µM]
Cc1ccc(-n2nc3c(=O)n(CC(=O)Nc4ccccc4F)nc(C)c3c2C)c(C)c1	-7.6%	40.4%	-1.6%	-15.1%	/	-5.1%[59 µM]
Cc1cccc(N)c1C	9.3%	/	/	/	/	/
O=C(O)c1cccc2c1NC(c1cccc([N+](=O)[O-])c1)C1CC(Sc3ccccc3[N+](=O)[O-])C(Cl)C21 (stereo unspecified)	10.1%	?	22.4µM*	22.4µM*	39.8µM*	15.8µM*
COc1ccc(N2C(=O)NC(=O)/C(=C\c3ccccc3[N+](=O)[O-])C2=O)cc1	-6.0%	13.2%	-14.9%	-16.2%	39.8µM*	8.91µM*
C[N+]1([O-])[C@H]2CC[C@H]1CC(OC(=O)[C@@H](CO)c1ccccc1)C2 (stereo partly specified)	2.1%	/	/	/	-6.5%	10.2%[59 µM]
Oc1ccccc1CN(CCc1ccccc1)Cc1ccccc1	/	-19.5%	?	44.7µM*	?	-9.7%[0.501 µM]
Cc1ccc2ccccc2c1C	5.9%	/	/	/	/	/
CCc1ccccc1N1C(=O)NC(=O)/C(=C\c2cc(C)n(C)c2C)C1=O	5.5%	?	-4.4%	-15.4%	3.3%	9.1%[59 µM]
CC1CN1P(=O)(Oc1ccc2ccccc2c1)N1CC1C (stereo unspecified)	/	23.9%	/	-14.6%	/	/
COc1ccc(N2C(=O)/C(=C/c3ccc(C)o3)C(=O)NC2=S)c(OC)c1	/	-22.9%	50.1µM*	50.1µM*	39.8µM*	12.0%[0.501 µM]
COc1ccc(-c2nc(CSCC(=O)N3CCN(c4ccc(F)cc4)CC3)c(C)o2)cc1	10.4%	-24.0%	-25.1%	50.1µM*	/	-48.7%[59 µM]
CC(=O)OC1C(=O)[C@]2(C)C(O)CC3OC[C@]3(OC(C)=O)C2[C@@H](OC(=O)c2ccccc2)[C@]2(O)CC(O)C(C)=C1C2(C)C (stereo partly specified)	10.9%[56.1 µM]	/	/	/	-3.9%	/
O=C(c1ccccc1F)c1cn(CC(=O)N2CCOCC2)c2ccccc12	0.0%	-9.3%	2.5%	?	22.2%	17.1%
CC(C)c1ccc(Oc2cccc3c2S(=O)(=O)N(C2CCCC2)CC(COCc2ccccc2)O3)cc1 (stereo unspecified)	/	63.8%	/	-5.8%	/	/
COc1cccc(CN2CCNCC2)c1OC	9.8%	23.0%	?	-16.1%	-6.6%	-2.6%
COc1ccc(N(C)C(=O)Cn2c(=O)oc3ccccc32)c(OC)c1	/	?	-2.0%	0.0%	4.5%	44.7µM*
O=C1NC(=O)C(=Cc2ccccc2[N+](=O)[O-])C(=O)N1	/	7.7%	/	-4.2%	/	/
Cc1ccc2c(c1)CC1(CN2C)C(=O)NC(=O)N(c2cccc(C)c2C)C1=O (stereo unspecified)	3.2%	49.1%	-2.3%	-15.2%	-8.4%	7.94µM*
N[C@H]1C[C@H]1c1ccccc1	-3.6%[21 µM]	/	/	/	10.3%	-42.9%[12.7 µM]
CCc1ccc(CN2CCN(Cc3ccc(SC)cc3)CC2)cc1	-1.2%	?	39.8µM*	?	?	3.55µM*
Clc1ccc(C(Cn2ccnc2)OCc2csc3c(Cl)cccc23)c(Cl)c1 (stereo unspecified)	/	6.6%	10µM*	28.2µM*	/	12.6µM*
CCOc1ccccc1CN1CCN(S(=O)(=O)CC)CC1	-2.8%	?	50.1µM*	5.62µM*	-26.6%	12.6µM*
Cc1c(N=Cc2c(O)n(Cc3ccccc3)c(=O)[nH]c2=O)c(=O)n(-c2ccccc2)n1C	2.5%	19.6%	-5.7%	3.4%	8.3%	-10.3%
Fc1ccccc1N1CCN(Cc2c(F)cccc2F)CC1	4.4%	?	31.6µM*	3.55µM*	?	1.41µM*
COc1cc(/C=C2\C(=O)NC(=O)N(c3ccccc3)C2=O)cc(OC)c1OC	-1.6%	17.7%	-36.7%	-24.7%	?	?
O=C(CN1CCCCC1)c1ccccc1Cl	5.5%	37.6%	-0.8%	-22.8%	-17.8%	1.58µM*
O=C1c2ccccc2C(=O)c2c1ccc1c(=O)n(-c3ccccc3)[nH]c21	7.9%	-5.8%	-25.8%	-21.2%	2.2%	3.16µM*
Cc1cccc(-n2c(/C=C/c3ccccc3O)nc3ccccc3c2=O)c1	4.8%[2.28 µM]	39.0%	-0.7%	-11.4%	/	-1.9%[59 µM]
